Screening results (PubChem BioAssay)
In the library only some 19% were active in any assay of this set; here they are far more common.
TDP1 cell noCPT = qHTS for Inhibitors of human tyrosyl-DNA phosphodiesterase 1 (TDP1): qHTS in cells in absence of CPT | 420,000 compounds, 15% hits | DT40 Tdp1-/- hTDP1 cells, no CPT, ATP luminescence, 48 h | Potency, µM (doses to about 46.2 µM), inactives show at the highest dose activity change, negative = growth inhibition, actives largely listed as inhibitors | AID 686978, 2013; also: potency is read from the fitted curve at half-maximal effect; nearly all actives have a fitted effect of over 55% in size
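Camptothecin absent (DMSO only). Human TDP1-complemented DT40 knockout cells, 400 cells/well, 37 °C for minimum 48 hr; ATP measured via CellTiter-Glo, 30 min dark incubation, luminescence.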
ELG1 DNA repair = qHTS screen for small molecules that inhibit ELG1-dependent DNA repair in human embryonic kidney (HEK293T) cells expressing luciferase-tagged ELG1; 330,000 compounds, 2.3% hits; Potency, µM (series often up to 46.1 µM), for inactives: at the highest dose activity change, negative = inhibition, usual class: inhibitors; HEK293T ELG1-luciferase reporter, luminescence, 16 h; DNA damage induced by 5-fluorouridine; also: potency is read from the fitted curve at half-maximal effect; nearly all actives have a fitted effect of over 55% in size
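Overnight (16 hr) co-exposure of 2,000 cells/well to 5-fluorouridine and compound at 37 °C preceded detection. Luciferase was quantified via ONE-Glo luminescence; loss of signal denotes inhibition.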
Giardia kill = Small Molecules that selectively kill Giardia lamblia: qHTS; Giardia lamblia trophozoite viability; activity change, % at 7.66 µM, hits read low; 340,000 compounds, 0.15% hits; AID 540267, 2011; in the data active = activity change below about -80%; inconclusive = between about -30% and that limit;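 also: parasites exposed to compound for two days anaerobically before the ATP read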
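Viability, read as ATP luminescence: trophozoites at 100 cells/well, compound added, 48 hrs anaerobic at 37 deg C, then 15-30 min room-temperature development before reading.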
TDP1 inh = qHTS Assay for Inhibitors of Tyrosyl-DNA Phosphodiesterase (TDP1); AID 485290, 2010; recombinant TDP1, AlphaScreen DNA substrate cleavage; 350,000 compounds, 0.28% hits; Tyrosyl-DNA phosphodiesterase 1 (Homo sapiens), Q9NUW8; Potency, µM (highest dose often 130 µM), inactives show at the top dose activity change, negative = inhibition, actives largely listed as inhibitors; also: potency is read from the fitted curve at half-maximal effect; nearly all actives have a fitted effect of over 40% in size
Target sequence (Q9NUW8 whole entry, looked up): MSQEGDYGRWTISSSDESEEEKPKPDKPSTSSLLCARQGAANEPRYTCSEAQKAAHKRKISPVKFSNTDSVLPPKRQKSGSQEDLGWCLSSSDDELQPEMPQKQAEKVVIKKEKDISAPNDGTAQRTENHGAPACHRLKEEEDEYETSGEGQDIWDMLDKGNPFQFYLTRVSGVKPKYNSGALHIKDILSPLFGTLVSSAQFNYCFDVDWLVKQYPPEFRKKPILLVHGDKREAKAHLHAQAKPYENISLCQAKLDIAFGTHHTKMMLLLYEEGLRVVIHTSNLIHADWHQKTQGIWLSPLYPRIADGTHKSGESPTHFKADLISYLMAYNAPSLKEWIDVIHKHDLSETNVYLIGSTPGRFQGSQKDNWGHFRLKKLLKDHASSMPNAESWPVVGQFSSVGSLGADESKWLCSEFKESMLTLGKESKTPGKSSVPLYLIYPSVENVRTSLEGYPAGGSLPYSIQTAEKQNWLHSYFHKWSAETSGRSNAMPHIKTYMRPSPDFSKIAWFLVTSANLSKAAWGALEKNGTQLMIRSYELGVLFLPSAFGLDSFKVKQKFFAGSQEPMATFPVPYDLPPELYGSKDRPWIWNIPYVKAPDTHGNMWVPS
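E. coli-derived human Tdp1, 1 nM final. Cpd preinc 15 min RT; substrate 15 nM final, 5 min RT; AS bead mix 10 ug/ml final, 10 min RT. Signal loss = tyrosine-FITC cleavage. No-enzyme wells = max signal.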
TDP1 cell CPT = qHTS for Inhibitors of human tyrosyl-DNA phosphodiesterase 1 (TDP1): qHTS in cells in presence of CPT; Potency, µM (series often up to 46.2 µM), for the others: at the top dose activity change, negative = growth inhibition, most hits filed as inhibitors; chicken DT40 Tdp1-/-;hTDP1 cells + 20 nM CPT, ATP luminescence, 48 h; 420,000 compounds, 12% hits; also: potency is read from the fitted curve at half-maximal effect; nearly all actives have a fitted effect of over 55% in size
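Chicken DT40 Tdp1-/- cells complemented with human TDP1, 400 cells/well, exposed to compounds plus 20 nM camptothecin for at least 48 h at 37 C; viability read as ATP content by CellTiter-Glo luminescence.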
IL1B secr inh = qHTS for Inhibitors of Inflammasome Signaling: IL-1-beta AlphaLISA Primary Screen; THP-1 LPS/ATP IL-1B secretion, AlphaLISA, 16 h; hits give low values; activity change, % at 57.5 µM; 360,000 compounds, 4.7% hits; AID 743279, 2014; in the data active = activity change below about -50%; inconclusive = mostly about -30% to -49%
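Secreted IL-1B measured by AlphaLISA bead assay after 16 h compound exposure of THP-1 cells; compounds (final up to 57.5 uM) added 1 h before LPS (250 ng/mL) and ATP (1.25 mM) stimulation; lower signal means less secretion.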
Active calls of the source: *. Unless noted, calls follow the shape of the dose curve; as a rule, active = well fitted curve in the direction sought with a large enough effect; inconclusive = small, poorly fitted or top-dose-only effect, or another doubt; inactive = no such curve, though single readings can be large; an effect the other way counts as inactive or inconclusive. % is scaled to controls: 0 for no effect and ±100 for the full control effect.

For CCOC(=O)c1cc(C(=O)c2ccccc2O)cn2c(=O)c3c(C)c(C)sc3nc12 the results were ELG1 DNA repair 7% and TDP1 inh -5%.
`O=C(NCc1ccc(Cl)cc1Cl)c1cccc(N2CCCS2(=O)=O)c1` gave TDP1 cell noCPT inconclusive, TDP1 inh 3% and TDP1 cell CPT 16µM*.
Screening CC1CCN(S(=O)(=O)c2ccc(C(=O)OC(C)C(=O)N(C)C3CCCCC3)cc2)CC1 (stereo not given) returned TDP1 cell noCPT 26µM*, ELG1 DNA repair 8%, Giardia kill 4, TDP1 inh -3%, TDP1 cell CPT inconclusive and IL1B secr inh 29.
For Cc1ccc(NC(=O)c2ccc(NC(=O)c3ccccc3)cc2)cc1C the results were TDP1 cell noCPT inconclusive, ELG1 DNA repair inconclusive, Giardia kill -14, TDP1 inh 4%, TDP1 cell CPT 13µM* and IL1B secr inh 0.
Screening Cc1ccc(O)c(N=Cc2cccs2)c1 returned TDP1 cell noCPT inconclusive, ELG1 DNA repair inconclusive, Giardia kill -9, TDP1 inh 5%, TDP1 cell CPT 23µM* and IL1B secr inh -1.
For O=C(C(=O)N1CCN(c2ccccc2F)CC1)c1ccccc1 the results were TDP1 cell noCPT -8%, TDP1 cell CPT -11% and IL1B secr inh 3.
OC(CNC1CCCC1)COc1ccccc1Br (stereo not given) was read as TDP1 cell noCPT inconclusive, ELG1 DNA repair -25%, Giardia kill -6, TDP1 cell CPT -18% and IL1B secr inh -6.
Screening COc1cccc(NC(C(=O)Nc2cccc(C(C)=O)c2)c2ccccc2)c1 (stereo not given) returned TDP1 cell noCPT inconclusive, ELG1 DNA repair -1%, Giardia kill 0, TDP1 inh -2%, TDP1 cell CPT -24% and IL1B secr inh 8.
Cc1cccc(-n2c(=O)c3ccccc3n(Cc3ccccc3)c2=O)c1 was read as TDP1 cell noCPT inconclusive, TDP1 inh 0% and TDP1 cell CPT 23µM*.
`CCOC(=O)C1CCN(C(=O)c2[nH]c3ccc(OC)cc3c2C)CC1` gave TDP1 cell noCPT -11%, ELG1 DNA repair 1%, Giardia kill -18, TDP1 cell CPT -18% and IL1B secr inh 20.
For C[C@@H]1[C@@H](Sc2ccccc2)CC(=O)O[C@@H]1c1ccc(-c2ccccc2)cc1 the results were TDP1 cell noCPT 7.3µM*, Giardia kill -12, TDP1 inh 4%, TDP1 cell CPT 8.2µM* and IL1B secr inh -102*.
Screening COc1ccc(C)cc1NC(=O)CNc1ccc(C(C)=O)cc1 returned TDP1 cell noCPT inconclusive, ELG1 DNA repair -2%, Giardia kill -18, TDP1 inh 3%, TDP1 cell CPT -4% and IL1B secr inh 11.
`c1ccc(COc2ccc(OCCCCN3CCCCC3)cc2)cc1` gave TDP1 cell noCPT 21µM*, ELG1 DNA repair inconclusive, Giardia kill -1, TDP1 inh 4%, TDP1 cell CPT 29µM* and IL1B secr inh -58*.
CCN(CC)CCN=c1c(C)nc(C#N)c(N)n1O was read as TDP1 cell noCPT 1%, TDP1 cell CPT -5% and IL1B secr inh -9.
